Source: PubChem BioAssay AID588778 (Southern Research Institute, 2011)
Among all 10,000 compounds or so, fewer than 10 were called active. The rule behind the calls is not given here. The list is a sample of the results.

Assay: Vibrio cholerae motility inhibitors, OD read-out (AID 588778)
Conditions: stronger effect = higher value
[1] = measured here: bacterial viability at 10 ug/mL

Cc1c(NC(=O)c2nn3c(C(F)(F)F)c4c(nc3c2Cl)-c2ccccc2CC4)c(=O)n(-c2ccccc2)n1C
inhibition (concentration not given here): -11.3% (inactive) | inhibition [1]: -0.51%

S=C1NC(C23CC4CC(CC(C4)C2)C3)=CC(c2ccc(Cl)cc2)N1 (stereo not drawn)
inhibition (concentration not given here): -6.78% (inactive) | inhibition [1]: -4.13%

CC(C)CC(C(=O)Oc1ccc2c3c(c(=O)oc2c1)CCC3)N1C(=O)c2ccccc2C1=O (stereo not drawn)
inhibition (concentration not given here): 6.55% (inactive) | inhibition [1]: -2.25%

CCC(=O)OCC12COC3c4ccccc4OC(C)(CC1C)C3C2C (stereo not drawn)
inhibition (concentration not given here): -16.5% (inactive) | inhibition [1]: -10.6%

CCOC(=O)c1ccc(NC(=O)COc2ccc3oc(=O)cc(C)c3c2)cc1
inhibition (concentration not given here): -17.2% (inactive) | inhibition [1]: -0.82%

Cc1ccccc1C(=O)N1CCN(c2nc(N3CCCC3)nc(N3CCCC3)n2)CC1
inhibition (concentration not given here): -0.47% (inactive) | inhibition [1]: 0.25%

O=C(Cc1c(F)cccc1Cl)NCc1ccc2c(c1)OCO2
inhibition (concentration not given here): 40% (inactive) | inhibition [1]: 7.78%

O=C(CSc1nnnn1-c1ccccc1)c1cc2ccccc2oc1=O
inhibition (concentration not given here): 3.97% (inactive) | inhibition [1]: -4.29%

COCCSc1nnc(NC(=O)Cc2c(F)cccc2Cl)s1
inhibition (concentration not given here): -2.92% (inactive) | inhibition [1]: -1.31%

O=C(NC(=O)c1ccccc1)Nc1ccc(Br)cc1
inhibition (concentration not given here): -16.2% (inactive) | inhibition [1]: -9.72%

COc1c(C)cc(Br)cc1C(=O)NC(=S)Nc1nc(C)cc(C)n1
inhibition (concentration not given here): -16.1% (inactive) | inhibition [1]: -11.8%

CCCCC(=O)Nc1ccc(NC(=O)C(Cl)(Cl)Cl)cc1OC
inhibition (concentration not given here): 3.09% (inactive) | inhibition [1]: -3.52%

O=C(CCOc1ccccc1)Nc1ccc(Br)cc1
inhibition (concentration not given here): -9.09% (inactive) | inhibition [1]: -6.95%

O=C(NCc1ccc(-c2nc3ccccc3s2)cc1)c1ccc(Br)o1
inhibition (concentration not given here): 1.75% (inactive) | inhibition [1]: 9.78%

Cc1ccc(S(=O)(=O)Nc2cc(Sc3nnnn3-c3ccccc3)c(O)c3ccccc23)cc1
inhibition (concentration not given here): 15.9% (inactive) | inhibition [1]: 1.17%

COC(=O)C1=C(C)NC(C)=C(C(=O)OC)C1c1sccc1C
inhibition (concentration not given here): 20.1% (inactive) | inhibition [1]: -0.13%

CC(=O)CSc1nnc(-c2cccnc2)o1
inhibition (concentration not given here): -0.39% (inactive) | inhibition [1]: 0.24%

O=C(O)C(Cc1ccccc1)N1C(=O)/C(=C/c2ccc([N+](=O)[O-])cc2)SC1=S (stereo not drawn)
inhibition (concentration not given here): 8.42% (inactive) | inhibition [1]: 1.4%

CCOC(=O)c1c(NC(=O)Nc2ccccc2C)sc2c1CC(C)(C)OC2
inhibition (concentration not given here): 9.16% (inactive) | inhibition [1]: 24.8%

COc1ccc(OC)c(C(=O)CCC(=O)Nc2cccc(C(F)(F)F)c2)c1
inhibition (concentration not given here): -4.82% (inactive) | inhibition [1]: 3.82%

CCOC(=O)C1(NC(=S)N(CC)CC)Sc2cc(C)ccc2NC1=O (stereo not drawn)
inhibition (concentration not given here): 12.1% (inactive) | inhibition [1]: 13.5%

CCN(CC)c1ccc(CNC(C)C(O)c2ccccc2)cc1 (stereo not drawn)
inhibition (concentration not given here): 19.9% (inactive) | inhibition [1]: 5.6%

c1ccc2nc3c(nc2c1)CCc1nonc1-3
inhibition (concentration not given here): 0.045% (inactive) | inhibition [1]: -1.06%

CCOC(=O)c1ccc(CNC(=O)CCC(=O)O)cc1
inhibition (concentration not given here): 2.35% (inactive) | inhibition [1]: -10.3%

O=C(CCC(=O)Nc1ccccc1Cl)NNC(=O)Nc1ccc(F)cc1F
inhibition (concentration not given here): -13.9% (inactive) | inhibition [1]: -8.28%

O=C(c1c(F)cccc1F)N1CCN(C(c2ccccc2)c2ccccc2)CC1
inhibition (concentration not given here): 11.9% (inactive) | inhibition [1]: -2.62%

O=C(NC(=S)NNC(=O)c1cnccn1)c1ccc(F)cc1
inhibition (concentration not given here): 17.5% (inactive) | inhibition [1]: 4.07%

CCSc1nnc(NC(=O)c2ccc(Br)s2)s1
inhibition (concentration not given here): -21.3% (inactive) | inhibition [1]: -10.2%

O=C(O)CCc1ccc(-c2cccs2)n1-c1cc(Cl)ccc1Cl
inhibition (concentration not given here): 5.81% (inactive) | inhibition [1]: -0.02%

CCc1ccccc1OCCCCn1c2ccccc2c2ccccc21
inhibition (concentration not given here): -30.3% (inactive) | inhibition [1]: -15.4%

COCCSc1ccccc1C(=O)NCc1ccc(S(N)(=O)=O)cc1
inhibition (concentration not given here): 4.8% (inactive) | inhibition [1]: 5.23%

CCCC(=O)N1CCN(c2ccc(NC(=O)COc3ccc(C)c(C)c3)cc2Cl)CC1
inhibition (concentration not given here): 10.7% (inactive) | inhibition [1]: 4.97%

O=C(Nc1nnc(C(F)(F)F)s1)C(Sc1ccccc1)c1ccccc1 (stereo not drawn)
inhibition (concentration not given here): -9.96% (inactive) | inhibition [1]: -4.95%

O=C(Cc1ccccc1Cl)c1ccc(O)c(O)c1O
inhibition (concentration not given here): 12.7% (inactive) | inhibition [1]: 2.63%

COc1cc(OC)c(NC(=O)c2csc3ccccc23)cc1Cl
inhibition (concentration not given here): 4.43% (inactive) | inhibition [1]: 1.11%

COC(C(=O)Nc1cc([N+](=O)[O-])ccc1C)c1ccccc1 (stereo not drawn)
inhibition (concentration not given here): 3.61% (inactive) | inhibition [1]: -3.16%

O=C(OCc1ccccc1F)c1ccc([N+](=O)[O-])cc1Cl
inhibition (concentration not given here): 45.5% (inactive) | inhibition [1]: 18.5%

Cn1ncc(C#N)c1NC(=O)C1CC(c2c(F)cccc2Cl)=NO1 (stereo not drawn)
inhibition (concentration not given here): 15.8% (inactive) | inhibition [1]: 10.8%

Cn1nc([N+](=O)[O-])nc1Sc1nnc(-c2cccnc2)o1
inhibition (concentration not given here): 44.4% (inactive) | inhibition [1]: 15.6%

COc1cc2c(NCc3ccccc3)cc(O)c(CC(=O)Nc3ccc(Cl)cc3)c2cc1OC
inhibition (concentration not given here): 8.57% (inactive) | inhibition [1]: 1.46%

Cc1ccc(-c2c(C(=O)NNC(=S)NCC3CCCO3)csc2C)cc1 (stereo not drawn)
inhibition (concentration not given here): 17.3% (inactive) | inhibition [1]: -2.95%

Cc1ccccc1NC(=S)NC1CCCC1
inhibition (concentration not given here): -3.76% (inactive) | inhibition [1]: -1.53%

O=C(CSc1nc2ccccc2s1)NNC(=S)Nc1ccc(F)c(Cl)c1
inhibition (concentration not given here): 47.6% (inactive) | inhibition [1]: 18.2%

Cc1ccc2c(c1)C(=O)C(=O)N2
inhibition (concentration not given here): 26.8% (inactive) | inhibition [1]: 12.9%

Cc1nc(Oc2ccc3c(c2)OCO3)c2cc(-c3ccccc3)sc2n1
inhibition (concentration not given here): 6.33% (inactive) | inhibition [1]: 0.3%

Cc1ccc2cccc(OCc3nnc(-c4ccccc4)o3)c2n1
inhibition (concentration not given here): 14.5% (inactive) | inhibition [1]: -1.8%

COC(=O)c1ccc2ccn(CC(N)=O)c2c1
inhibition (concentration not given here): 8.78% (inactive) | inhibition [1]: 7.37%

COc1cccc(/C=C/C2=NN(c3ccc(Cl)c(Cl)c3)C(c3cccc(OC)c3OC)C2)c1OC (stereo not drawn)
inhibition (concentration not given here): 26.7% (inactive) | inhibition [1]: 13.6%

Cc1ccccc1NC(=O)NC1CCS(=O)(=O)C1 (stereo not drawn)
inhibition (concentration not given here): -0.46% (inactive) | inhibition [1]: -4.02%

C=CCOc1cccc(CNc2ccc3[nH]c(=O)[nH]c3c2)c1
inhibition (concentration not given here): 33.7% (inactive) | inhibition [1]: 18.3%

Cc1ccc2nc(-c3cccnc3)cc(C(=O)Nc3ccc4c(C)cc(=O)oc4c3)c2c1
inhibition (concentration not given here): -7.04% (inactive) | inhibition [1]: 9.26%

O=C(O)Cc1ccc(NC(=O)c2cccnc2C(=O)O)cc1
inhibition (concentration not given here): -4.82% (inactive) | inhibition [1]: -2.46%

Cc1ccc(NC(=O)c2ccccc2NC(=O)Cc2ccc(Cl)cc2)cc1C
inhibition (concentration not given here): 11.1% (inactive) | inhibition [1]: 19.3%

O=C1C(c2ccccn2)=C(O)c2ccccc21
inhibition (concentration not given here): 14.8% (inactive) | inhibition [1]: 4.31%
